Compounds without any hit were thinned out: in the full panel of roughly 83,000, 20% have a hit.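 For each line, cells grew in 96-well plates with the test compound present at a single concentration for 48 hours.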 The source made the active and inactive calls. How the source made its calls: active means growth percent below 10; inactive means the rest.
The compounds below were run on MDA-MB-468 breast (assay: NCI-60 one-dose screen, 48 h (100 = growth as untreated, 0 = no growth, -100 = all killed)). Conditions: 10 µM unless noted.

| Compound | growth |
| --- | --- |
| NC(=O)c1c(NC(=O)c2cccc(OC(F)(F)F)c2)sc2c1CCC(=O)C2 | 42% (inactive) |
| C=C1C(=O)O[C@H]2[C@H]1CC/C(COC(=O)c1cccnc1)=C\CC[C@@]1(C)O[C@@H]21 | 17.6% (inactive) |
| C[C@@H]1CC[C@@H]2[C@@H]1[C@H](OC(=O)c1ccc3ccccc3c1)[C@]1(C3CCCCC3)C[C@@H](OC(=O)CO)[C@@]2(C)O1 | 63.6% (inactive) |
| N#Cc1c(-c2ccccc2)cc(-c2ccccc2)n(CCCC(=O)Nc2ccccc2N)c1=O | 14.9% (inactive) |
| CNC1CCc2c(sc(NC(=O)c3ccc(C(C)(C)C)cc3)c2C(N)=O)C1 (stereo unspecified) | -37.2% (active) |
| COc1ccc(S(=O)(=O)n2cc(C(=O)C(=O)Nc3ccncc3)c3ccccc32)cc1F | 17.9% (inactive) |
| Cc1cc2ccccc2c(O)c1C#N | 117% (inactive) |
| CN(C)CCN1C(=O)c2cccc3c(-c4ccc5ncn(C6CCCCC6)c5c4)ccc(c23)C1=O | 4.33% (active) |
| COc1cc(/C=C2\C(=O)N(CC(O)COc3cc(O)c4c(=O)cc(-c5ccccc5)oc4c3)c3ccccc32)cc(OC)c1O (stereo unspecified) | 74.3% (inactive) |
| COc1cc(-c2nc(-c3nc4ccc(Cl)cc4[nH]3)cc3c2[nH]c2ccccc23)cc(OC)c1OC | 44.1% (inactive) |
| CC/C(Cc1ccccc1)=C(\c1ccc(OCCN2CCCC2)cc1)c1ccc(OC(C)=O)cc1 | 62.8% (inactive) |

From PubChem BioAssay (NCI)
